Results with a measured potency or affinity are listed apart. Values without a mark were called inactive. How the calls were made is not given here.

The experiment is described as follows: viability loss in HEK293 cells – cell-based, plate reader, cherry-picked samples, cytotoxicity control, dose response (AID 743446). As to conditions: hits give low values; at 26 µM unless noted.
As for `COc1ccc(-c2cc(C(=O)N3CCCC3)no2)cc1`, the max activity is 30.6% [at 0.195 µM].

Regarding `Cc1ccc(-c2csc(Nc3ccccn3)n2)cc1`, the max activity is -11.1%.

With `O=C(NCCc1ccc(Cl)cc1)c1ccc2c(c1)OCCO2`, the max activity is 19.7% [at 0.8 µM]. `c1ccc(-n2ncc3c(N4CCCCC4)ncnc32)cc1`: the max activity was -13.3% [at 3 µM]. To `O=C(Cc1ccccc1Cl)Nc1cccnc1` belongs 17.2% [at 0.1 µM]. To `COc1cccc(C(=O)Nc2ccc3c(c2)OC[C@@H](C)N(CC2CC2)C[C@H](C)[C@H](OC)CN(C)C3=O)c1` belongs 13% [at 0.05 µM]. To `C[C@H](CO)N1C[C@H](C)[C@H](CN(C)C(=O)CN2CCOCC2)Oc2ncc(C#CCN(C)C)cc2C1=O` belongs 18.5% [at 0.42 µM]; to `C=CCNc1nc(-c2cc3ccccc3o2)cs1`, -11.4% [at 0.8 µM]; to `Cc1ccccc1N=CC1=C(O)c2ccccc2C1=O`, 12.1% [at 0.05 µM]. On to `O=C(NCc1ccc(F)cc1)c1cc(C2CCCCN2S(=O)(=O)c2cccs2)on1` (stereo unspecified), for which the max activity is 15.1% [at 0.38 µM]. `O=C(CN1C(=O)c2ccccc2S1(=O)=O)c1ccccc1Cl`: the max activity was 32.4%. Turning to `C[C@H](CO)N1C[C@H](C)[C@H](CN(C)C(=O)Cc2ccccc2)OCCCC[C@H](C)Oc2ccc(NC(=O)Nc3ccc(C(F)(F)F)cc3)cc2C1=O`, the max activity is 12.5% [at 3 µM].

Take `COc1ccc(-c2nc(N)n(C(=O)c3cccs3)n2)cc1`: the max activity is 49.5%. To `CCn1c2ccccc2c2cc(CNCc3ccc(OC)cc3OC)ccc21` belongs -98.9%; to `Cc1csc(NC(=O)c2ccc(OCC3CCCO3)cc2)n1` (stereo unspecified), 28.1% [at 3 µM].

Take `Cc1ccc(-n2cc(CN(C)Cc3nccn3C)c(-c3cccc(C)c3)n2)cc1`: the max activity was 22.6% [at 1.6 µM]. To `COc1ccc(-c2cc(C(=O)Nc3cccc(O)c3)no2)cc1` belongs 75.5% [at 0.195 µM].

For the molecule `CC(C)(C)C(=O)Nc1ccc(NC(=O)c2ccco2)nc1`, the max activity is 11.3% [at 0.38 µM]. To `CCOC(=O)Nc1ccc(N2CCOCC2)c(S(=O)(=O)Nc2ccc(Cl)cc2)c1` belongs -19.3%; to `Cc1ccc(Nc2nc(N)c3ccccc3n2)cc1C`, -37.4%; to `O=C(CN1C(=O)c2ccccc2S1(=O)=O)c1ccccc1F`, 74.6%. To `C[C@H](CO)N1C[C@H](C)[C@H](CN(C)Cc2ccc(C(F)(F)F)cc2)Oc2ccc(NC(=O)Nc3ccc(F)cc3)cc2C1=O` belongs -29.9%.

For `OC[C@H]1[C@@H](c2ccc(-c3ccc(F)cc3)cc2)[C@@H]2CN(Cc3ccccn3)CCCCN12`, the max activity was -12.3%. To `C[C@@H]1CN([C@@H](C)CO)C(=O)c2cc(NS(=O)(=O)c3ccc(F)cc3)ccc2O[C@H]1CN(C)Cc1ccc(-c2ccccc2)cc1` belongs -27.1%; to `Cc1ccc2nc(CSc3nc(C)ccc3C#N)[nH]c2c1`, -29.6% [at 1.6 µM]. To `Oc1ccc(-c2csc(-c3cccnc3)n2)c(O)c1` belongs -34.3%.

These data come from PubChem BioAssay AID743446 (Broad Institute, 2014).
